Screening data deposited in PubChem by National Center for Advancing Translational Sciences (NCATS).
AmpC detergent: blocks E. coli AmpC beta-lactamase in detergent assay; 370,000 tested, 0.041% active; Potency, µM (titrated, usually from 114 µM), for the others: top-dose activity change, negative = inhibition, usual class: inhibitors; AmpC hydrolysis of nitrocefin, absorbance 480 nm, 0.01% Triton; P00811;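 note: 0% = no-compound wells and -100% = no-enzyme wells; nearly all actives have a fitted effect of over 25% in size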
Target sequence (P00811 whole entry, looked up): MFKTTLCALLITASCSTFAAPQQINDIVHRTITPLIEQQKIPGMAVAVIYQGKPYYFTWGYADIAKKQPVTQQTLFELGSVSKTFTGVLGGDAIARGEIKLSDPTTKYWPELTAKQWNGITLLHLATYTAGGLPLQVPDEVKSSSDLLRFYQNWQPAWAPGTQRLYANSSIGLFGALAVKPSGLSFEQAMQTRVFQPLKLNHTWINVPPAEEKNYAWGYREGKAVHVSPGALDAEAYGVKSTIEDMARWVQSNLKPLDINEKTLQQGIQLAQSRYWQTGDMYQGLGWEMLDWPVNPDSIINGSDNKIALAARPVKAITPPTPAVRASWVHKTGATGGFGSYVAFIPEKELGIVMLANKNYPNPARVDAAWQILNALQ
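AmpC (5.3 nM in the dispensed reagent) in 20 mM phosphate pH 7.0 with 0.01% (detergent screen) or 0.0001% Triton X-100 was preincubated with compounds for 15 min at room temperature. Nitrocefin was then added from an 800 uM solution, and hydrolysis was followed at 480 nm.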
Sm TGR block: S. mansoni TGR enzyme inhibition; AID 485364; purified TGR, DTNB reduction, TNB absorbance 405 nm; Q962Y6; 360,000 tested, 3% active; Potency, µM (highest dose often 114 µM), for the others: at the top dose activity change, negative = inhibition, actives largely listed as inhibitors; note: nearly all actives have a fitted effect of over 60% in size
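TGR 20 nM + NADPH 100 uM (dispensed conc.), cpd preinc 15 min RT; start with NADPH (500 uM addition) then DTNB (15 mM addition). Kinetic TNB absorbance, 405 nm filter. Four-parameter Hill fit across titration.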
AmpC no deterg: AmpC beta-lactamase inhibition without detergent. Potency, µM (top dose mostly 57.1 µM), for inactives: at the highest dose activity change, negative = inhibition, usual class: inhibitors. P00811. AmpC nitrocefin hydrolysis, absorbance 480 nm, 0.0001% Triton. 330,000 tested, 0.52% active;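 note: plate controls were no compound for no effect and no enzyme for full effect; nearly all actives have a fitted effect of over 20% in size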
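20 mM phosphate pH 7.0 + 0.01% (detergent screen) or 0.0001% Triton X-100; 5.3 nM AmpC reagent; cpd preinc 15 min RT; nitrocefin (800 uM stock) to start; A480 q20 s × 4 min; Activity was normalised to no-enzyme and no-compound control wells.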
* = called active by the depositor; u = inconclusive; x = no result shown. Shown are actives, neighbours in structure and some others; about 3.3% of the full set was active somewhere. Calls come from the whole dose curve; as a rule, active = well fitted curve in the direction sought with a large enough effect; inconclusive = small, poorly fitted or top-dose-only effect, or another doubt; inactive = no such curve, though single readings can be large; an effect the other way counts as inactive or inconclusive. Unless noted, % is set by controls: 0 for no effect and ±100 for the full control effect; potency is the fitted concentration of half-maximal effect.

SMILES | AmpC detergent | Sm TGR block | AmpC no deterg
Cc1ccc(C(O)(COC(=O)C(C)C)COC(=O)C(C)C)c(O)c1 | 6.9% | 35.5µM* | 9.1%
CCC(C(=O)NC(C)(C)C)N(Cc1ccc(F)cc1)C(=O)c1snc(C(N)=O)c1N (configuration not stated) | -10.5% | -6.9% | 20.0%
Cn1nnnc1SCC(=O)NCc1ccco1 | 1.5% | -14.0% | -17.3%
NC(=O)CC(NC(=O)c1ccccc1)c1ccc(NC2CCCCC2)c([N+](=O)[O-])c1 (configuration not stated) | 3.1% | 7.9% | -22.2%
Cc1ccc(/C=C/C2=Cc3c(sc(NC(=O)CSc4n[nH]c(N)n4)c3C#N)C(C)(C)C2)o1 | -7.2% | 2.51µM* | 12.6µM*
Cc1cc(=O)oc2cc(Oc3ncccc3[N+](=O)[O-])ccc12 | 1.6% | 5.4% | -32.9%
CCOP(=O)(OCC)/C(=N/OC(=O)c1ccc(Cl)cc1Cl)C(N)=O | 4.0% | 6.31µM* | -20.9%
CCSc1nnc2ccc(-c3ccco3)nn12 | -0.5% | 35.5µM* | -3.6%
Cc1ccc(NC2=C(Cl)C(=O)OC2OC(=O)c2ccc(C)cc2)cc1 (configuration not stated) | 8.91µM* | -13.0% | -47.1%
COc1cc(NS(=O)(=O)c2ccc(NC(=S)NC(=O)c3sc4ccccc4c3Cl)cc2)ncn1 | -11.5% | 3.1% | -14.4%
COc1ccc(NC(=O)c2nc(S(=O)(=O)Cc3cccc(C)c3)ncc2Cl)c(OC)c1 | -1.0% | 8.4% | -23.2%
Cc1ccc(CS(=O)(=O)Cc2ccc(C(=O)NC3CC3)o2)cc1 | -3.3% | -14.3% | -1.3%
S=C(Nc1ccccc1)N1N=C(c2cccs2)CC1c1cccs1 (configuration not stated) | 2.1% | -11.7% | -35.3%
CCOC(=O)C1=C(O)/C(=C\c2ccc(CNS(=O)(=O)c3ccc(Br)cc3)o2)N=C1C | -11.5% | 39.8µM* | u
CCOC(=O)N1CC=C2C(C#N)=C(N)C(C#N)(C#N)[C@H](c3ccsc3)[C@H]2C1 | -6.1% | u | -23.5%
Cc1ccnc(S(=O)(=O)Cc2ccc([N+](=O)[O-])cc2)n1 | 4.1% | u | -14.9%
CCn1c(CN2CCN(c3ccc(OC)cc3)CC2)nc2cc(S(=O)(=O)N(C)C)ccc21 | -1.3% | -16.9% | 71.4%
Cc1ccc(C(=O)N/C(=C/c2ccco2)C(=O)NCC2CCCO2)cc1 (configuration not stated) | -6.5% | -19.1% | -18.2%
CCc1cc(C(=O)Nc2sc(C)c(CC)c2C#N)no1 | 18.1% | -10.0% | x
COc1ccc(CCN2CNc3c(c(=O)n(C)c(=O)n3C)C2)cc1 | -19.0% | 89.1µM* | -11.1%
CC(C)(C)OC(=O)NCC1CCN(S(=O)(=O)Cc2ccccc2)CC1 | u | 0.0% | -3.0%
O=C(NC(=S)NNS(=O)(=O)c1ccccc1)c1cccnc1 | 6.5% | 8.91µM* | -20.0%
COc1ccc(CC2SC(N)=NC2=O)cc1 (configuration not stated) | u | -17.9% | -16.8%
Cc1ccc2[nH]cc(C(=O)CN3CCN(c4ccccn4)CC3)c2c1 | u | -33.4% | 6.8%
CCCCn1c2ccc(F)cc2c2nnc(NN)nc21 | 5.1% | 2.4% | -22.3%
SMILES | AmpC detergent | Sm TGR block | AmpC no deterg
O=C(CNC(=O)c1sc2ccccc2c1Cl)Nc1ccccc1F | -16.2% | -8.4% | -3.9%
O=C(NCCCN1CCCC1)c1ccc(Cn2c(=S)[nH]c3ccc(Br)cc3c2=O)cc1 | u | 44.7µM* | 25.8%
COc1ccccc1Nc1ncc2c(n1)CCN(CC(C)C)C2 | 12.3% | 0.4% | x
Cc1cc(Cl)c(Cl)cc1S(=O)(=O)NCCCn1ccnc1 | 1.3% | -4.2% | 5.6%
COc1ccc(-c2noc3c2-c2nc(C4CCCCC4)sc2CC3)cc1 | u | -19.8% | -4.4%
O=C(CCN1C(=O)C2CCCCC2C1=O)Nc1cc([N+](=O)[O-])ccc1Cl (configuration not stated) | 4.7% | -17.2% | -19.0%
Cc1ccc(-c2cc(C(=O)N3CC(C)OC(C)C3)c3ccccc3n2)o1 (configuration not stated) | -17.9% | 39.8µM* | -6.9%
COc1ccc2oc(=O)c(C(=O)Nc3cccc(C(C)=O)c3)cc2c1 | -14.2% | -8.0% | -9.3%
Cc1ccc(NC(=O)COC(=O)CCC(=O)c2cccs2)cc1 | -9.4% | -6.7% | -15.5%
O=C(COc1ccc(F)cc1)Nc1nccs1 | -11.2% | 0.2% | -12.3%
Cc1ccc(-c2c(C)sc3nc(CN4CCN(CC(=O)NC5CC5)CC4)[nH]c(=O)c23)cc1 | 5.9% | -24.5% | 183.5%
O=C(O)c1ccccc1SC1CC(=O)N(c2cccc3ccccc23)C1=O (configuration not stated) | -0.9% | 1.78µM* | -24.6%
COc1ccccc1C(=O)N1CCN(Cc2nc(CC3CC3)no2)CC1 | 2.7% | 3.4% | 68.9%
Cc1ccc(-c2noc(C3CCCN(C(=O)C4CCCCC4)C3)n2)o1 (configuration not stated) | 1.1% | 25.1µM* | 56.0%
O=C(CSc1ccc2nnc(-c3cccnc3)n2n1)NCc1ccco1 | 5.9% | 31.6µM* | -10.7%
Cc1ccc(CCNC(=O)c2cn(C)c3ccc(S(=O)(=O)N4CCCCC4)cc3c2=O)cc1 | -0.3% | 22.4µM* | x
O=C(Cn1[nH]c(=O)c2ccccc2c1=O)Nc1cccc(S(=O)(=O)N2CCCCCC2)c1 | -4.1% | -9.2% | u
COc1cccc(NC(=O)c2oc3ccccc3c2NC(=O)C2CCCCC2)c1 | 1.6% | -8.7% | x
CCOc1ccc(N2C=Nc3ccc(OCC)cc3C2)cc1 | -7.6% | 0.0% | -2.5%
COc1ccc(C(=O)Nc2ccc(N3CCCC3)cc2)cc1 | u | 56.2µM* | 1.3%
CCOC(=O)COc1nc(-c2ccc(C)cc2)cc(-c2ccco2)c1C#N | 1.0% | -1.6% | -29.6%
COc1ccc(NS(=O)(=O)c2ccc(NC(=O)c3ccc(Br)cc3)cc2)nn1 | 1.4% | x | -42.9%
COc1cc(NC(=O)Cn2c(=O)n(CC3CCC(C(=O)NCCc4ccccc4)CC3)c(=O)c3ccccc32)cc(OC)c1 (configuration not stated) | 5.6% | -4.3% | x
CCCn1nnc(NC(=S)NC(=O)/C=C/c2ccco2)n1 | -0.9% | 7.08µM* | -53.4%
Cc1ccc2nsnc2c1NC(=O)c1ccc(-c2cc(Cl)ccc2Cl)o1 | -0.8% | 39.8µM* | 18.1%
SMILES | AmpC detergent | Sm TGR block | AmpC no deterg
Cc1cccc(-c2nc(CSc3nncn4c3cc3sccc34)c(C)o2)c1 | 1.2% | -2.0% | x
COC(=O)c1c(C)[nH]c(C(=O)OCC(=O)N2c3ccccc3NC(=O)C2(C)C)c1C | -0.6% | -13.7% | -21.0%
O=C(CCN1C(=O)/C(=C/c2cccs2)SC1=S)Nc1ccc(C(=O)O)c(O)c1 | -3.9% | 0.5% | 1.26µM*
Cc1ccc2cc(/C=N/NC(=O)c3ccccc3O)c(Cl)nc2c1 | -0.4% | 0.8% | -9.4%
Cc1cc(=S)cc(C)n1CCO | -0.1% | 14.1µM* | -20.5%
COc1ccc(/C(C)=N/OCC(=O)N=Nc2c(O)[nH]c3ccc(Br)cc23)cc1 | u | 7.0% | -39.1%
COc1cc(O)c(C(=O)O)c(-c2cc(O)c(O)cc2C)c1 | -1.7% | 0.159µM* | -34.0%
O=C(NC(C(=O)N/N=C/c1ccccn1)c1n[nH]c(=O)c2ccccc12)c1ccccc1 (configuration not stated) | -0.2% | -0.1% | -23.1%
